Where “and” joins values, the source holds several entries; their conditions need not be identical. Equal values may be shown once. Results filed as inconclusive are left out. Calls of active or inactive are those of the source. The call rests on the fitted dose curve; in most records, active means well fitted cell-killing curve with a large enough effect; inconclusive means small, poorly fitted or top-dose-only effect; inactive means flat fitted curve, though single readings scatter.
Assay: qHTS of pediatric cancer cell lines to identify multiple opportunities for drug repurposing: Primary screen for BT-12 cells (AID 1347101); further: nearly all actives have a fitted effect of over 25% in size;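 on activity change, negative = cytotoxic: plate controls were DMSO for no effect and bortezomib positive control for full effect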
Conditions: BT-12 viability, CellTiter-Glo luminescence, 48 h; series mostly up to 57.3 µM; activity change, negative = cytotoxic: at the top concentration
Description: Drug repurposing or repositioning has been offered as a strategy for drug development in oncology programs. This approach has special potential for childhood cancers and other rare or orphan diseases, where the expected return on new drug development has been a disincentive to pharmaceuticals.
In this project we exploit the poly-pharmacology of drugs to discover new indications via phenotypic screening of a panel of 19 well-characterized cell lines derived from solid tumors seen in children and adolescents. The goal is to identify approved drugs with previously unrecognized anticancer properties that has the potential to reveal new mechanisms and biological processes involved in carcinogenesis or drug resistance. We employed a titration-based paradigm (quantitative high-throughput screening or qHTS), where all compounds were tested at multiple concentrations for their effect on cell viability. Concentration-response curves (CRCs) were derived directly from the primary screen, and both potency and efficacy values were used to identify compounds with robust bioactivity profiles. We screened the NIH Chemical Genomics Center (NCGC) Pharmaceutical Collection (NPC) and Mechanism Interrogation Plate (MIPE) small molecule collections of approved and investigational compounds against these cell lines; and measured metabolically active cells after 48 hours of compound treatment as a proxy for cell viability.
Assay Submitter: Nathalia J. Martinez, National Center for Advancing Translational Sciences, National Institutes of Health, Rockville, MD, USA; email: natalia.martinez@nih.gov
[1] Shen, M et al. Quantitative high-throughput phenotypic screening of pediatric cancer cell lines identifies multiple opportunities for drug repurposing. Oncotarget 2017 Dec 19;9(4):4758-4772. PMID 29435139.
The cells were obtained from University of North Carolina (UNC), Pediatric Preclinical Testing Program (PPT), and Coriell Institute (CI).
qHTS cell viability assay:
Cells were assayed in growth media at a density of 500-1,000 cells/well. Five microliters of cells were dispensed into 1,536-well, white, solid-bottom, TC-treated plates (Greiner Bio One) using a multidrop dispenser and incubated at 37 degrees C, 5% CO2, under a humidified atmosphere for 5 hours. Twenty-three nanoliters of compounds and controls (neutral control DMSO or positive control bortezomib at final concentration of 2.3 µM) were subsequently transferred by Kalypsys pintool. For primary screens, the MIPE collection was tested at 11-point dilutions (final concentrations range from 0.78 nM to 46 µM) and the NPC collection at 8-point dilutions (final concentrations range from 0.59 nM to 46 µM). Compounds tested in follow-up screens were assayed at 11-point dilutions. Cells were incubated for 48 hours, followed by addition of 3 µL of CellTiter-Glo (Promega). After a 15 min incubation at room temperature, samples were analyzed for luminescence intensity using a ViewLux High-throughput CCD imager equipped with clear filters.
Potency means the concentration at half of the fitted maximal effect.

| Compound | Potency | activity change, negative = cytotoxic |
| --- | --- | --- |
| NS(=O)(=O)c1cc(C(=O)O)c(NCc2ccco2)cc1Cl | inactive |  |
| CCOC(=O)C(C)Oc1cccc2c(=O)n(CC(=O)Nc3ccc4c(c3)OCCO4)ccc12 (stereo not given) |  | 0.509% (inactive) |
| CC1(C)CCC(C)(C)c2cc(NC(=O)c3ccc(C(=O)O)cc3)ccc21 | inactive |  |
| Cc1nc(-c2ccc(OCC(C)C)c(C#N)c2)sc1C(=O)O | inactive |  |
| COc1c(O)cc2c(c1O)[C@@H]1O[C@H](CO)[C@@H](O)[C@H](O)[C@H]1OC2=O |  | -10.6% (inactive) |
| COc1cc2c(cc1OC)C1CC(=O)C(CC(C)C)CN1CC2 (stereo not given) |  | 11.4% (inactive) |
| O=C1NC(=O)C(c2ccccc2[N+](=O)[O-])=C1Nc1ccc(O)c(Cl)c1 |  | -2.94% (inactive) |
| CCCCN(CCCC)CCC(O)c1cc2c(Cl)cc(Cl)cc2c2cc(C(F)(F)F)ccc12 (stereo not given) |  | -9.8% (inactive) |
| CCN(CC)CCOc1ccc(Nc2ncc3cc(-c4c(Cl)cccc4Cl)c(=O)n(C)c3n2)cc1 | 19.3 µM (active) |  |
| CCC(C)(Oc1ccc(C2(c3ccc(OC(C)(CC)C(=O)O)cc3)CCCCC2)cc1)C(=O)O (stereo not given) |  | 17.3% (inactive) |
| CCCOc1ccc2nc(NC(=O)OC)[nH]c2c1 | 123 nM (active) and 30.6 nM (active) |  |
| C[C@]12CCC(=O)C=C1CC[C@@H]1[C@H]2[C@@H](O)C[C@@]2(C)[C@H]1CC[C@]2(O)C(=O)CO |  | 11.8% (inactive) |
| CN(c1nccc(=O)[nH]1)C1CCN(c2nc3ccccc3n2Cc2ccc(F)cc2)CC1 |  | -3.2% (inactive) |
| CCOC(=O)C1=C[C@@H](OC(CC)CC)[C@H](NC(C)=O)[C@@H](N)C1 |  | 6.08% (inactive) |
| O=c1c(O)c(-c2ccc(O)cc2O)oc2cc(O)cc(O)c12 |  | -2.99% (inactive) |
| Clc1ccc2c(N3CCN(CCCN4CCN(c5ccnc6cc(Cl)ccc56)CC4)CC3)ccnc2c1 |  | 1.32% [at 20.1 µM] (inactive) |
| O=C(O)c1cn(-c2ccc(F)cc2)c2cc(N3CCNCC3)c(F)cc2c1=O |  | -1.21% [at 20.1 µM] (inactive) |
| C[C@H](Cc1ccc(O)c(O)c1)[C@@H](C)Cc1ccc(O)c(O)c1 | 15.3 µM (active) |  |
| Nc1cc(C(Cl)=C(Cl)Cl)c(S(N)(=O)=O)cc1S(N)(=O)=O | inactive |  |
| C[C@@H](c1ncncc1F)[C@](O)(Cn1cncn1)c1ccc(F)cc1F |  | 1.22% (inactive) |

| Compound | Potency | activity change, negative = cytotoxic |
| --- | --- | --- |
| Cc1cccc(-c2[nH]ncc2-c2ccc3ncccc3n2)n1 |  | -18.5% (inactive) |
| O=C1c2c(O)cc(O)cc2OC(c2ccc(O)c(O)c2)C1O (stereo not given) |  | 1.85% (inactive) |
| CNC[C@@H](O)[C@@H](O)[C@H](O)[C@H](O)CO |  | 17.5% (inactive) |
| CC(C)(S)[C@@H](N)C(=O)O |  | 7.51% (inactive) |
| O=c1oc2cc(O)ccc2s1 |  | -0.609% (inactive) |
| N[C@@H](Cc1cc(I)c(Oc2cc(I)c(O)c(I)c2)c(I)c1)C(=O)O | inactive |  |
| CCCCc1ccc2nc(NC(=O)OC)[nH]c2c1 | 27.3 nM (active) and 61.7 nM (active) |  |
| CCCCCCCCOc1ccccc1C(=O)Nc1ccc(C(=O)OCC[N+](C)(CC)CC)cc1 | 17.4 µM (active) |  |
| CCC1=C(C)CN(C(=O)NCCc2ccc(S(=O)(=O)NC(=O)NC3CCC(C)CC3)cc2)C1=O (stereo not given) | inactive |  |
| O=C(NC(Cc1cc(=O)[nH]c2ccccc12)C(=O)O)c1ccc(Cl)cc1 (stereo not given) | inactive |  |
| O=C(NCCO[N+](=O)[O-])c1cccnc1 | inactive |  |
| Cc1c(C(=O)NN2CCCCC2)nn(-c2ccc(Cl)cc2Cl)c1-c1ccc(Cl)cc1 | 4.85 µM (active) |  |
| Cc1cc(=O)oc2cc(O)ccc12 | inactive |  |
| COc1cc(Nc2c(C#N)cnc3cc(OCCCN4CCN(C)CC4)c(OC)cc23)c(Cl)cc1Cl | 27.6 µM (active) |  |
| O=C(NOCC1CC1)c1ccc(F)c(F)c1Nc1ccc(I)cc1Cl | 27.6 µM (active) and 24.3 µM (active) |  |
| COc1ccc(C2(C#N)CCC(C(=O)O)CC2)cc1OC1CCCC1 (stereo not given) |  | 15% (inactive) |
| O=C(O)c1cccc(-c2noc(-c3ccccc3F)n2)c1 |  | 4.21% (inactive) |
| CC(=O)Nc1ccc(O)cc1 |  | -0.986% (inactive) |
| C=CCc1cc(OC)c(O)c(C(=O)NCCO)c1 | inactive |  |
| CN(C)c1ccc2nc3ccc(=[N+](C)C)cc-3sc2c1 | 6.85 µM (active) and 3.09 µM (active) |  |

Reference: PubChem BioAssay (NCATS)
